Test results from PubChem BioAssay (NCI).
This is part of a sample that, as a whole, favours compounds with a hit. Of some 79,000 tested, about 15% had one in any assay. Activity calls are given as the source filed them. Rule as the data show it: active = growth inhibition above about 70%; inactive = the rest.

Experiment: NCI Yeast Anticancer Drug Screen. Data for the rad14 strain (AID 159);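 also: 0% = growth of vehicle-treated control cultures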
Conditions: S. cerevisiae rad14 strain growth inhibition, active compounds read high
Description: Growth inhibition of yeast strains with defined genetic alterations is measured as a screen for potential anti-cancer activity. Selected strains with alterations in DNA damage repair or cell cycle control were exposed to compounds and growth inhibition was measured relative to vehicle treated controls. The strain used in this assay is rad14

| SMILES | growth inhibition (at 1.2 µM) | growth inhibition (at 3.7 µM) | growth inhibition (at 11.0 µM) | growth inhibition (at 33.0 µM) | growth inhibition (at 100.0 µM) |
| --- | --- | --- | --- | --- | --- |
| CN(C)Cc1cccc(CN(C)C)[c]1[Sn]([Br])([c]1ccccc1)[c]1ccccc1 | -3% (inactive) | 17% (inactive) | 27% (inactive) | 78% (active) | 97% (active) |
| CCN(CC)N=Nc1c(C(N)=O)n[nH]c1C | -2% (inactive) | 1% (inactive) | 0% (inactive) | 3% (inactive) | 23% (inactive) |
| COc1ccc(/C(C#N)=C/c2ccc(OC)c(OC)c2)cc1 | -17% (inactive) | -29% (inactive) | -27% (inactive) | -13% (inactive) | 32% (inactive) |
| CN(C)CCNc1cccc2sc3ccc(O)cc3c(=O)c12 | -1% (inactive) | 1% (inactive) | 5% (inactive) | 12% (inactive) | 19% (inactive) |
| O=[N+]([O-])c1cccc2nc3ccccc3c(NCCc3cccc[n+]3[O-])c12 | 12% (inactive) | 37% (inactive) | 89% (active) | 97% (active) | 99% (active) |
| Cc1ccc(I)cc1N=C=S | -11% (inactive) | -10% (inactive) | 11% (inactive) | 94% (active) | 99% (active) |
| O=C(NC(=S)Nc1ccccn1)c1ccccc1 | -30% (inactive) | -20% (inactive) | -19% (inactive) | -21% (inactive) | -23% (inactive) |
| O=Nc1ccc(Nc2ccccc2)cc1 | -23% (inactive) | -28% (inactive) | -44% (inactive) | 37% (inactive) | 96% (active) |
